The record followed here is PubChem BioAssay (NCATS).

Each structure is given as a SMILES string. Where “and” joins values, the source holds several entries; their conditions need not be identical. Identical values can stand only once. Values without a mark were called inactive. Some compounds were tested as several samples or in several runs, with calls that do not always agree. Calls of active or inactive are those of the source. Calls follow the shape of the dose curve; as a rule, active = well fitted activation curve with a large enough effect; inconclusive = small, poorly fitted or top-dose-only effect; inactive = flat fitted curve, though single readings scatter.
Potency is read from the fitted curve at half-maximal effect.

Chain of Peroxisome proliferator-activated receptor alpha (Homo sapiens) (Q07869 whole entry, looked up): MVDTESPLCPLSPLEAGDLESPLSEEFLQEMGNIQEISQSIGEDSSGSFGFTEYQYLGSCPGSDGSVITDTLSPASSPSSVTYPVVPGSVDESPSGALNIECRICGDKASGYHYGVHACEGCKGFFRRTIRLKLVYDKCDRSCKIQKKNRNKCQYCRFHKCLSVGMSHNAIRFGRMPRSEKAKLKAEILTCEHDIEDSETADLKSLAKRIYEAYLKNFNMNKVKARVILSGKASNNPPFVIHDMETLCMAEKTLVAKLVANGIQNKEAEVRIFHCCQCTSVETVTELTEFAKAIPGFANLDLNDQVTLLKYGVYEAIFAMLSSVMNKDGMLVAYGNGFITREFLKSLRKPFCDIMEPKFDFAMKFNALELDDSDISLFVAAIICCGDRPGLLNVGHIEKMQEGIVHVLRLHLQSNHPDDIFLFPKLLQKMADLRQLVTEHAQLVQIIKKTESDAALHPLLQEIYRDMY

The experiment addresses Peroxisome proliferator-activated receptor alpha (Homo sapiens) (UniProt Q07869). The experiment can be described thus: qHTS assay for small molecule agonists of the peroxisome proliferator-activated receptor alpha (PPARalpha) signaling pathway (AID 651778). As to max response: % of control where 0% means no effect. Particulars: PathHunter PPARalpha complementation, chemiluminescence, 6 h; max response: active compounds read high. The gist of the method: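 Cells plated at 2,000/well and held overnight at 37 C, 5% CO2, then compound added by pin tool for 6 hr; after PathHunter detection reagent and 60 min at room temperature, chemiluminescence from enzyme complementation was read.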
Background: In qHTS, concentration-response curves come from the screen itself.
For `NC(N)=NC(N)=NCCc1ccccc1`, the Potency was 35.5 µM (active) and the max response is -1.6%.

For `Cc1nnc(NS(=O)(=O)c2ccc(N)cc2)s1`, the max response is 6.59%.

For `Cc1ccnc2c1NC(=O)c1cccnc1N2C1CC1`, the max response is -3.94%.

For `S=P(N1CC1)(N1CC1)N1CC1`, the max response is -1.18%.

Consider `N=C(N)c1ccc(OCCCCCOc2ccc(C(=N)N)cc2)cc1`, for which the max response is -3.05% and -5.88%.

In the case of `CC(=O)[C@H]1CC[C@H]2[C@@H]3CCC4=CC(=O)CC[C@]4(C)[C@H]3CC[C@]12C`, the max response is 1.94% and -2.09% and -1.65%.

As for `CC(=O)Oc1ccccc1C(=O)Nc1ncc([N+](=O)[O-])s1`, the max response is -4.4%.

With `CC1=NN(c2ccccc2)C(=O)C1`, the max response is -0.816% and -5.33%.

With `Nc1nc(N)c2nc(CNc3ccc(C(=O)NC(CCC(=O)O)C(=O)O)cc3)cnc2n1` (centres undefined), the max response was -1.16%.

Consider `Cc1noc(NS(=O)(=O)c2ccc(N)cc2)c1C`, for which the max response is 0.0609% and -2.74%.

For the compound `CN(C)c1ccc(C(=C2C=CC(=[N+](C)C)C=C2)c2ccc(N(C)C)cc2)cc1`, the max response was -11.8% and -11.3%.

Turning to `CC[C@H](C)C(=O)O[C@H]1C[C@@H](C)C=C2C=C[C@H](C)[C@H](CC[C@@H]3C[C@@H](O)CC(=O)O3)[C@H]21`, the max response was 1.65%.

`COc1ccc2cc3[n+](cc2c1OC)CCc1cc2c(cc1-3)OCO2`: the max response is -3.31%.
